Screening data deposited in PubChem by National Center for Advancing Translational Sciences (NCATS).
HP1b binding inh: blocks HP1-beta chromodomain binding to methylated histone tails; P83916; AlphaScreen HP1-beta / biotin-H3K9me3 peptide binding; 390,000 compounds, 0.56% hits; Potency, µM (series often up to 114 µM), inactives show at the highest dose activity change, negative = inhibition, actives largely listed as inhibitors; AID 540317; further: nearly all actives have a fitted effect of over 70% in size
Target sequence (P83916 whole entry, looked up): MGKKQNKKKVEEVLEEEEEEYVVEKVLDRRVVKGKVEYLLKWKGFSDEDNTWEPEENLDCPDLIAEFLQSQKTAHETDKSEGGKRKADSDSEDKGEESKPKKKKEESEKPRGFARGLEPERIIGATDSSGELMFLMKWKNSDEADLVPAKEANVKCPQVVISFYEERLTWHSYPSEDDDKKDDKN
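Compound inhibition of the preformed complex between 50 nM HP1-beta and 50 nM biotinylated H3K9me3 peptide was read by AlphaScreen. Buffer was PBS pH 7.4 with 0.01% Tween-20. Incubations ran 30 min at room temperature, with 10 ug/mL donor/acceptor beads.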
Sfp PPTase inh: Sfp phosphopantetheinyl transferase inhibition | Q9F4F7 | Biochemical Sfp PPTase activity, qHTS | 310,000 compounds, 3.5% hits | Potency, µM, for inactives: largest response in the series, negative = inhibition, hits mostly inhibitors | AID 1490;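 further: the enzyme is Sfp with the accession as filed and its product quenches rhodamine fluorescence; 0% = enzyme reaction without inhibitor and -100% = no enzyme wells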
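With Hepes-Na pH 7.6 buffer containing 10 mM MgCl2, Sfp (15 nM) modified BHQ-2-YbbR (12.5 uM) using rhodamine-CoA (5 uM). Two reads 30 minutes apart at 525/598 nm yielded each well's rate.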
TDP1 inh: TDP1 (human) enzyme inhibition | Q9NUW8 | recombinant TDP1, AlphaScreen DNA substrate cleavage | Potency, µM (titrated, usually from 130 µM), for the others: top-dose activity change, negative = inhibition, usual class: inhibitors | 350,000 compounds, 0.28% hits; further: on the % scale 0 is the no-effect control and ±100 the full control effect; nearly all actives have a fitted effect of over 40% in size
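Here, a 5' biotin and 3' phosphotyrosine-FITC DNA oligonucleotide reports Tdp1 activity: intact substrate bridges AlphaScreen beads, while cleavage leaves a 3' phosphate and drops signal. All incubations at room temperature.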
JMJD2A Tudor: inhibitors of human JMJD2A Tudor domain; O75164; 390,000 compounds, 4.4% hits; AID 504339; Potency, µM (top dose mostly 114 µM), without a hit: at the highest dose activity change, negative = inhibition, hits mostly inhibitors; AlphaScreen JMJD2A-Tudor / H3K4me3 peptide binding; further: on the % scale 0 is the no-effect control and ±100 the full control effect; nearly all actives have a fitted effect of over 50% in size
BAZ2B inh: blocks human BAZ2B. Q9UIF8. AlphaScreen BAZ2B-H3K14Ac peptide displacement. Potency, µM (doses to about 114 µM), for inactives: top-dose activity change, negative = inhibition, most hits filed as inhibitors. 360,000 compounds, 4.4% hits. AID 504333; further: on the % scale 0 is the no-effect control and ±100 the full control effect; nearly all actives have a fitted effect of over 60% in size
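Complex of BAZ2B and biotin-H3K14Ac (50 nM apiece) forms over 30 min at RT, then faces library compounds up to 110 uM for another 30 min; AlphaScreen beads added, 20 min dark incubation, luminescence read.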
G9a block: inhibitors of human histone lysine methyltransferase G9a; Q96KQ7; G9a H3K9 monomethylation, AlphaScreen, 2 h; Potency, µM (top dose mostly 102 µM), for inactives: top-dose activity, negative = inhibition, actives largely listed as inhibitors; 350,000 compounds, 8.8% hits; AID 504332; further: on the % scale 0 is the no-effect control and ±100 the full control effect; nearly all actives have a fitted effect of over 75% in size
Target sequence (Q96KQ7 913-1193 limits assumed): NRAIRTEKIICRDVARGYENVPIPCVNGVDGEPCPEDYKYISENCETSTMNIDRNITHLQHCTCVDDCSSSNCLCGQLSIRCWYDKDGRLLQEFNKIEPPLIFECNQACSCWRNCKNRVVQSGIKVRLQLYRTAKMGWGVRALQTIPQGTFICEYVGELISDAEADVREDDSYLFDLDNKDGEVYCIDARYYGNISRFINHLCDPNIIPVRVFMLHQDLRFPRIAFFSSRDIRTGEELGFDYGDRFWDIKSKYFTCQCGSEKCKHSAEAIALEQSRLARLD
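Quantitative HTS format: methyltransferase activity on a biotin-tagged H3K9 peptide is measured by AlphaScreen, using a rabbit anti-monomethyl-H3K9 antibody with streptavidin donor and anti-IgG acceptor beads. Final levels are 20 nM enzyme, 500 nM peptide, 20 uM SAM; 2 h RT.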
An asterisk follows results filed as active; u = inconclusive; x = not tested or not shown; [ ] = another dose, or the depositor's remark. Only some compounds are listed: those with a hit (about 12% of all), similar ones and a draw of the others. The call rests on the fitted dose curve; in most records, active means well fitted curve in the direction sought with a large enough effect; inconclusive means small, poorly fitted or top-dose-only effect, or another doubt; inactive means no such curve, though single readings can be large; an effect the other way counts as inactive or inconclusive. Potency means the concentration at half of the fitted maximal effect.

SMILES	HP1b binding inh	Sfp PPTase inh	TDP1 inh	JMJD2A Tudor	BAZ2B inh	G9a block
COC(=O)C1=C(C(=O)OC)C(c2cc(Cl)ccc2O)c2sc(=O)[nH]c2S1 (stereo not given)	-24%	79µM*	0%	u	u	7.9µM*
O=C(O)c1c[nH]c2ccc([N+](=O)[O-])cc2c1=O	0%	x	x	79µM*	x	x
O=C(NCc1ccncc1)c1cc2ccccc2nc1Cl	16%	11%	7%	-12%	-17%	45µM*
CCC(=O)N1CCc2cc(Br)cc(S(=O)(=O)CCC(=O)Nc3cccc(CC)c3)c21	35%	x	0%	3%	2%	-2%[59 µM]
O=C(Nc1nccs1)c1cnccn1	-2%	u	0%	u	u	6.3µM*
Cc1oc(C(N)=O)nc1-c1ccccc1	18%	14%	8%	-6%	0%	24%
O=C(c1cccs1)N1N=C(c2ccccc2)CC1c1ccccc1 (stereo not given)	32%	40µM*	3%	-9%	-2%	3%[59 µM]
Cc1ccc(C(C)(O)CS(=O)(=O)Cc2ccccc2)cc1 (stereo not given)	66%	1%	x	-5%	-25%	56µM*
O=C(CSc1nncc(=O)[nH]1)NCc1ccccc1	0%	-8%	-4%	40µM*	u	56µM*
c1ccc(CNc2ccnc(-c3cccnc3)n2)cc1	x	-22%	x	x	x	1%[0.501 µM]
O=C(CNS(=O)(=O)c1cccc(F)c1)OCC(=O)N1CCCC1=O	28%	x	1%	-13%	1%	10%[12.7 µM]
N#CC1=C(c2ccc(-c3ccccc3)cc2)COC1=O	-22%	17%	6%	-15%[11.4 µM]	-26%	11µM*
O=[N+]([O-])c1ccc(Cl)c(CN2CCCCCC2)c1	u	-4%	x	1.3µM*	56µM*	25µM*
CCOc1ccc(CCNC(=O)CSc2ncn[nH]2)cc1OCC	26%	8%	6%	-9%	-23%	43%
CC(C)n1c(=N)c(C(=O)NCc2cccnc2)cc2c(=O)n3ccccc3nc21	23%	x	x	-3%	-2%	-39%[59 µM]
Nc1ncc(S(=O)(=O)NCc2ccccc2F)cn1	22%[57 µM]	x	1%	1%	0%	-4%[59 µM]
CC1CC(C)CN(CCOc2ccc(Br)cc2)C1 (stereo not given)	u	-19%	-4%	28µM*	u	11µM*
C=CCn1c(SCC(=O)NC2CCCC2)nc2scc(-c3ccco3)c2c1=O	12%	10µM*	-13%	-36%	u	u
O=S(=O)(NC(=S)NC1CCCCC1)c1ccccc1	19%	u	2%	-18%	-36%	25µM*
CN(CC(=O)Nc1ncn[nH]1)S(=O)(=O)c1ccc(Br)cc1	13%	5%	5%	u	u	2%
Cc1ccc(/C=N/Nc2nc(C(C)(C)C)cs2)o1	u	50µM*	8%	45µM*	45µM*	10µM*
O=C(NN=C1C2CC3CC1CC(Cl)(C3)C2)c1ccccn1	39%	7.9µM*	3%	-23%	-16%	-7%
Cn1c(SCC(=O)c2ccccc2)nnc1-c1cccnc1	22%	-8%	0%	-15%	-30%	-9%[59 µM]
COc1ccc(-c2ccc3c(c2)S(=O)(=O)c2cccc(C(=O)NCc4ccccc4Cl)c2C3=O)cc1OC	25%	x	25µM*	u	u	-4%[0.501 µM]
COc1cc(OC)cc(C(=O)Nc2cccc(NC(=O)c3ccccc3)c2)c1	u	12%	x	-27%	-5%	19%
SMILES	HP1b binding inh	Sfp PPTase inh	TDP1 inh	JMJD2A Tudor	BAZ2B inh	G9a block
CN(C)CCCN(C(=O)c1ccc([N+](=O)[O-])s1)c1nc2cc3c(cc2s1)OCCO3	-22%	2%	8%	u	u	45µM*
O=C(NC(=S)NC1CCSC1=O)c1ccc([N+](=O)[O-])cc1 (stereo not given)	x	-3%	7%	x	-21%	-4%
CC(C)C[C@@H](CNCC(=O)[C@H](CC(=O)O)NC(=O)c1[nH]cnc1C(=O)N[C@H](CN)CC(C)C)NC(=O)c1nc[nH]c1C(=O)N[C@@H](Cc1ccccc1)C(=O)O	-14%	x	x	50µM*	x	x
COCC(C)n1c(C)cc(C(=O)CSc2ncccn2)c1C (stereo not given)	24%	-7%	-12%	-15%	u	35µM*
Cc1ccc(COc2ccc(CNCCCN3CCCCCC3=O)cc2)cc1	32µM*	-21%	x	1.3µM*	35µM*	14µM*
COc1cc2c(cc1OC)-c1cc(Nc3ccc(C(=O)O)cc3)nc(=O)n1CC2	u	35%	x	u	71µM*	u
O=C(Nc1cccc2cccnc12)c1ccc(F)cc1	61%	x	-1%	-6%	157%	14%[59 µM]
Cc1cc(C)nc(SC(C(=O)O)c2ccccc2)n1 (stereo not given)	48%	11%	8%	-11%	-1%	10%[59 µM]
CN(C)S(=O)(=O)N(CC(=O)Nc1ccc(C(F)(F)F)cc1)c1ccccc1	49%	x	-3%	8%	9%	10%[59 µM]
CN(CC(=O)Nc1ccccc1Cl)C(=O)COC(=O)C1=COCCO1	36%	x	x	-8%	-36%	1%
Cc1ccc(CN(Cc2cccn2-c2nnc(N3CCCC3=O)s2)C(=O)Nc2cc(C)cc(C)c2)cc1	16%	x	0%	-19%	-16%	-7%[59 µM]
CCOC(=O)C1=C(O)/C(=C/c2cc(OC)c(OC)c(OC)c2)N=C1C	27%	89µM*	-2%	-12%	-10%	9%[0.0925 µM]
O=C(N/N=C/c1cc(Br)cc(Cl)c1O)c1ccc2c(c1)OCO2	36%	x	x	u	x	x
CS(=O)(=O)O/N=C1\CCCCC1c1ccc([N+](=O)[O-])cc1[N+](=O)[O-] (stereo not given)	22%	-8%	x	-7%	-19%	40µM*
Cc1ccc(-c2nnn(CC(=O)N(Cc3ccccc3F)C(C(=O)NC3CCCC3)c3ccncc3)n2)o1 (stereo not given)	18%	28µM*	10%[56.1 µM]	-34%	2%	25µM*
CCCCCN1C(C(=O)c2ccccc2)=C(NC(=O)c2ccc(OC)c(OC)c2)c2ccccc2S1(=O)=O	14%	x	5%	-27%	-18%	-28%[59 µM]
Cc1ccccc1NC(=O)Cc1c[nH]c2ccccc12	13%	18%	x	2%	-6%	16%
